Screening results (PubChem)
PAFAH1B3 FP inh – inhibitors of human PAFAH1B3 | 0.28% of 340,000 active | inhibition, % at 3.39 µM | recombinant PAFAH1B3, FP-rhodamine probe, fluorescence polarization;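 active means inhibition above the screen-wide average of all tested compounds plus 3 SD, cut at about 25% in these data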;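 further: 0% = enzyme with DMSO only and 100% = wells lacking PAFAH1B3 protein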
HTRA1 inh – inhibitors of human serine peptidase HTRA1; recombinant HTRA1, FP-rhodamine activity-based probe, fluorescence polarization; inhibition, % at 5.96 µM; 0.5% of 340,000 active; AID 504803; Q92743; in the data active means inhibition above about 36%;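 further: 0% = enzyme with DMSO and 100% = wells lacking enzyme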
DAGLB inh – diacylglycerol lipase beta (human) inhibition. Q8NCG7. HEK293T DAGLB membrane lysate, EnzChek fluorogenic substrate. inhibition, % at 5.17 µM. 0.059% of 340,000 active. AID 504411; in the data active means inhibition above about 34%;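 further: 0% = enzyme with vehicle and 100% = wells lacking enzyme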
Target sequence (Q8NCG7 whole entry, looked up): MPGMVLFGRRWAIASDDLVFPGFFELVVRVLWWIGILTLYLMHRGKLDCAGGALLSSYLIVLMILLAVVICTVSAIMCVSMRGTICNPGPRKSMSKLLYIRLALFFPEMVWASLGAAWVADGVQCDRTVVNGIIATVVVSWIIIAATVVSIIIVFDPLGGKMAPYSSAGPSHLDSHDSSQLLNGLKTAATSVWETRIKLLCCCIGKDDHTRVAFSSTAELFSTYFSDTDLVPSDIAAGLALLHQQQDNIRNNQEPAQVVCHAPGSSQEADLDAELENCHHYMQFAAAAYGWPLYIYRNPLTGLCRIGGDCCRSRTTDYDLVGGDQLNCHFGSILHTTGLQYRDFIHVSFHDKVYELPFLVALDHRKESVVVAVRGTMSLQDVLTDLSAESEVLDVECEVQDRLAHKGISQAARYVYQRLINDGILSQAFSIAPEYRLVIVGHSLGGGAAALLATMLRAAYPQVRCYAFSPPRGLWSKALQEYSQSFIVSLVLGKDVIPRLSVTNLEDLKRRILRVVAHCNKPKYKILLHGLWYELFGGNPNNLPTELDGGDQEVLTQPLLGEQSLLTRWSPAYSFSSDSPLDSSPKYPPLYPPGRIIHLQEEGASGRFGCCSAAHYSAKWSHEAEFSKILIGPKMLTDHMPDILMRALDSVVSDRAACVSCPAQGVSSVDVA
PAFAH2 FP inh – inhibitors of human PAFAH2. AID 492956. 0.99% of 340,000 active. inhibition, % at 3.39 µM. recombinant PAFAH2, FP-rhodamine activity probe, fluorescence polarization. Q99487;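 active means inhibition above the mean over all tested compounds plus 3 SD, cut at about 30% in these data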;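 further: inhibitors block probe labeling of enzyme so polarization drops; 0% = enzyme with DMSO and 100% = wells lacking PAFAH2 protein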
pPAFAH FP inh – inhibitors of human plasma PAF acetylhydrolase (pPAFAH); inhibition, % at 3.39 µM; 1.5% of 330,000 active; recombinant pPAFAH, FP-rhodamine probe fluorescence polarization; AID 463082; Q13093;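 active means inhibition above the mean inhibition across the screen plus 3 SD, cut at about 25% in these data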;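 further: inhibitors block binding of the rhodamine activity-based probe so polarization drops; 0% = enzyme with DMSO and 100% = wells lacking pPAFAH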
PAFAH1B2 inh – blocks human PAF acetylhydrolase 1b catalytic subunit 2; recombinant PAFAH1B2, FP-rhodamine activity probe, fluorescence polarization; inhibition, % at 3.39 µM; 1.2% of 340,000 active;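 active means inhibition above the mean of all tested compounds plus 3 SD, cut at about 24% in these data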;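 further: 0% = enzyme with DMSO and 100% = wells lacking PAFAH1B2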
pPAFAH FP conf – pPAFAH (human) inhibition, confirmed; shares compounds with pPAFAH FP inh; recombinant pPAFAH, FP-Rh probe fluorescence polarization; inhibition, % at 3.39 µM; 72% of 2,300 active;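 active means mean inhibition of the triplicate above the hit cutoff set for the earlier primary screen, cut at about 25% in these data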;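 further: 0% = enzyme with DMSO and 100% = wells lacking pPAFAH enzyme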
An asterisk follows results filed as active; / = no result given. The list is not random: actives were taken first. Their share in the collection is about 2.8%.

SMILES | PAFAH1B3 FP inh | HTRA1 inh | DAGLB inh | PAFAH2 FP inh | pPAFAH FP inh | PAFAH1B2 inh | pPAFAH FP conf
CC(=O)N1CCC(C(=O)Nc2ccc(S(=O)(=O)N3CCCC(C)C3)cc2)CC1 (stereo not given) | 7 | 6 | -1 | -3 | / | 4 | /
CCN(Cc1ccncc1)C(=O)c1cc(COc2c(C)cccc2C)on1 | 9 | -5 | 2 | -3 | 7 | 1 | /
CCOc1ccccc1/C=N/NC(=O)c1cccc(S(=O)(=O)N(CC)CC)c1 | 1 | -2 | -1 | -3 | -1 | -1 | /
O=C(O)CN1C(=O)/C(=C\c2cc(Br)ccc2OCc2ccc(Cl)cc2Cl)SC1=S | -1 | -52 | 9 | 33* | 52* | 18 | 67*
Cc1ccccc1Oc1ccc(-c2nc(N)nc(N)n2)cc1 | -1 | -29 | -1 | 3 | 39* | 1 | 22
O=C(CCN1C(=O)/C(=C/c2ccco2)SC1=S)Nc1ccc(C(=O)O)c(O)c1 | 10 | -12 | 4 | 7 | 40* | 6 | 18
CC1=C(C(=O)Nc2ccc(CC(=O)NCc3ccc(OC(C)C)cc3)cc2)SCCO1 | 6 | -4 | 0 | 13 | 38* | 5 | 19
Nc1nc(Nc2ccccc2)nc2c1ncn2[C@@H]1O[C@H](CO)[C@@H](O)[C@H]1O | -7 | 1 | 0 | -4 | 1 | -2 | /
COCCCNC(=O)CCc1ccc(S(=O)(=O)Nc2ccc(C)cc2)cc1 | 0 | -2 | -2 | -1 | 14 | 5 | /
CC(C)[C@H](NC(=O)c1ccccc1)C(=O)OCC(=O)N1CCN(C(=O)c2ccco2)CC1 | 4 | 0 | -1 | -3 | 0 | 2 | /
COc1cccc(CN2CC(C(=O)NCCCCc3ccccn3)CCC2=O)c1 (stereo not given) | 1 | 16 | 1 | 3 | / | 4 | /
N#C/C(=C\c1ccc(O)c(O)c1)C(=O)c1ccc(O)c(O)c1 | 38* | 34 | 12 | 79* | 93* | 54* | 85*
O=C(Nc1ccc(Oc2ccccc2)cc1)C1CCN(c2c3c(nc4ncnn24)CCC3)CC1 | -10 | -13 | -1 | -1 | 76* | 1 | 75*
CCc1cc(=O)oc2cc(C)c(CN3CCCCC3)c(O)c12 | 4 | -5 | 3 | 5 | 47* | 0 | 9
CCc1ccc(CN(C)Cc2nc(Cc3cccc(C(F)(F)F)c3)no2)nc1 | 13 | 6 | -4 | 6 | 17 | 5 | /
CC(C)=CCc1cc2c(=O)c3c(O)c4c(cc3oc2c(O)c1O)OC(C)C4(C)C (stereo not given) | / | / | / | / | 67* | / | 86*
COc1cc(NC(=O)c2ccccc2)c(OC)cc1NC(=O)Cc1cccs1 | / | / | / | / | 46* | / | 21
Cc1ccc(NC(=O)COC(=O)Cc2ccsc2)cc1S(=O)(=O)N(C)C | 3 | -1 | -1 | 9 | 19 | 2 | /
Cc1ccc(C)c(NS(=O)(=O)c2ccc3[nH]c(=O)oc3c2)c1 | 3 | 3 | 2 | 4 | 42* | 3 | 12
CCOC(=O)C1Nc2ccc(C(=O)O)cc2C2C=CCC12 (stereo not given) | 49* | 25 | -1 | 18 | 40* | 24 | 7
COc1ccc2c(c1O)-c1ccccc1CCN(C)C2 | 3 | 2 | -4 | 12 | -5 | 6 | /
O=C(CCS(=O)(=O)c1ccc(Cl)cc1)NCCC1=CCCCC1 | -3 | -6 | 0 | 0 | 7 | 10 | /
CSCC[C@H](NC(=O)Nc1cccc(Br)c1)C(=O)O | 7 | 0 | -1 | -4 | 3 | 2 | /
COC(=O)c1cc(O)cc(OC)c1Oc1cc(C)cc(O)c1C(=O)O | 10 | 13 | 3 | 12 | 35* | 6 | 23
COc1ccc(C)cc1NC(=S)N1CCN(S(C)(=O)=O)CC1 | 4 | 8 | 1 | -3 | 4 | 2 | /
COc1ccc(S(=O)(=O)Nc2c(C(=O)O)[nH]c3ccc(OC)cc23)c(OC)c1 | 7 | 31 | 6 | 18 | 8 | 16 | /
CCn1c(SCC(=O)Nc2ccc3c(c2)c2ccccc2n3CC)nnc1-c1ccco1 | 2 | 23 | 5 | 22 | 56* | 4 | 42*
CCOc1cccc(=O)c2c(C)n(CC(=O)c3ccccc3)c(C)c12 | -2 | 21 | 3 | -6 | 24 | 0 | /
Cc1ccc(N(Cc2ccccc2)C(=O)c2ccc(Cl)c(S(=O)(=O)N3CCOCC3)c2)cc1 | 6 | -22 | -9 | -1 | 1 | 5 | /
CCCCCNC(=O)c1ccc2c(=O)[nH]c3c(C(=O)NCC4CCCO4)sc(=S)n3c2c1 (stereo not given) | 38* | 9 | 21 | 45* | 62* | 49* | 74*
